Results on 40 molecules are retold here after PubChem BioAssay (NCATS).

Records with an inconclusive call do not appear. A number with no mark means an inactive call. Active and inactive are the calls of the source. The call rests on the fitted dose curve; in most records, active means well fitted activation curve with a large enough effect; inconclusive means small, poorly fitted or top-dose-only effect; inactive means no such curve, though single readings can be large or run the other way.
Potency means the concentration at half of the fitted maximal effect.

Chain of Cellular tumor antigen p53 (Homo sapiens) (P04637 whole entry, looked up): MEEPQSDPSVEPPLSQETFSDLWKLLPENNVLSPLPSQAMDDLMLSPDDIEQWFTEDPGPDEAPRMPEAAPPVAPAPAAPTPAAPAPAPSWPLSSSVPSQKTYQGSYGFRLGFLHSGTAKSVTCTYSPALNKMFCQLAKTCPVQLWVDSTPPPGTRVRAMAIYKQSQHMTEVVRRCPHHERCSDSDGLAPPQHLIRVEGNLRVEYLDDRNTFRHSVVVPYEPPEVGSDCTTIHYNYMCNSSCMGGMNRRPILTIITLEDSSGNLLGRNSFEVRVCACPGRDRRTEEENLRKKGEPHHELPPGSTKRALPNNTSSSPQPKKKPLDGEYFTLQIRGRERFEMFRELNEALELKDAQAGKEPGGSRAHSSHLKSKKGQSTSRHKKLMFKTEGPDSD

This assay deals with Cellular tumor antigen p53 (Homo sapiens) (UniProt P04637). The experiment in a line: Primary qHTS for small molecule compounds that upregulate eGFP-tagged delta133p53alpha (in N-terminal) cells. (AID 2060322). Further: nearly all actives have a fitted effect of over 75% in size.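 On activation: series mostly up to about 56 µM; 0% = DMSO vehicle and 100% = reference activator.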 Conditions: NCI-H358 eGFP-delta133p53alpha fluorescence, 24 h; activation: active compounds read high. The procedure, abridged:
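NCI-H358 cells pre-induced 24 h with 10 ng/ml doxycycline to express N-terminal eGFP-delta133p53alpha, then dosed 24 h at 37C without doxycycline; fixed, Hoechst-stained, GFP intensity by laser scanning cytometry, normalized to DMSO (0%) and 57.5 uM 5-azacytidine (100%).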
For orientation: Quantitative high-throughput screening tests each substance at several concentrations.
Consider `C[C@H]1/C=C/C=C/C=C/C=C/C=C/[C@@H](O)[C@H](C(=O)O)[C@H](O)C[C@H](O)CCC[C@H](O)C[C@H](O)C[C@H](O)[C@@H](C)C(=O)O[C@@H]1C`, for which the activation is 13.7%.

On to `CC(=O)OC[C@H]1O[C@H](O[C@]2(CO)O[C@H](CO)[C@@H](OC(=O)/C=C/c3ccccc3)[C@@H]2O)[C@H](O)[C@@H](O)[C@@H]1O`, for which the activation is -0.763%.

As to `NC1CCC(Nc2cc(-c3cccc(NCc4cccc(F)c4)n3)c(Cl)cn2)CC1` (stereo not given), the Potency is 1.51 µM (active).

For the molecule `CC(C)(C)c1ccc(C(=O)Nc2cn3cc(-n4ccnc4)ccc3n2)cc1`, the activation is 1.79%.

Turning to `C=C1C(OC(C)=O)[C@@]23CCC4[C@](C)(C(=O)O)CCC[C@@]4(C)[C@]2(O)CC[C@H]1C3` (stereo not given in full), the activation is 8.93%.

As to `CC(=O)N[C@H](Cc1c[nH]c2ccccc12)C(=O)OCc1cc(C(F)(F)F)cc(C(F)(F)F)c1`, the activation is 14.3%.

Regarding `CN(CC1(C)CCCO1)S(=O)(=O)c1ccc(Cl)c(S(N)(=O)=O)c1` (stereo not given), the activation is -1.69%.

As to `CC12CC34C=CC(=O)C(C)(CCC(=O)O)C3C(CC1C4)O2` (stereo not given), the activation is 23.7%.

As to `C=C1C(OC(C)=O)CCC2(C)CCC(C(C)(C)O)CC12` (stereo not given), the activation is -3.05%.

In the case of `COc1cc(C(C)=O)ccc1O[C@@H]1O[C@H](CO[C@@H]2OC[C@@H](O)[C@H](O)[C@H]2O)[C@@H](O)[C@H](O)[C@H]1O`, the activation is 9.16%.

As for `Nc1nc(Nc2ccc3c(c2)CCC(N2CCCC2)CC3)nn1-c1cc2c(nn1)-c1ccccc1CCC2` (stereo not given), the Potency was 26.9 µM (active).

In the case of `CC(C)(O[C@@H]1O[C@H](CO)[C@@H](O)[C@H](O)[C@H]1O)C(OC(=O)/C=C\c1ccc(O)cc1)C(=O)OCc1ccc(O[C@@H]2O[C@H](CO)[C@@H](O)[C@H](O)[C@H]2O)cc1` (stereo not given in full), the activation was -8.4%.

As for `CC1=C2C3OC(=O)C(C)C3(O)CCC2(C)CCC1O` (stereo not given), the activation is -10.7%.

For the molecule `COC(=O)N1CCC(n2ncc3c(N4CCOCC4)nc(-c4ccc(NC(=O)Nc5ccc(CO)cc5)cc4)nc32)CC1`, the Potency is 21.3 µM (active).

For `Cc1nc(C#Cc2ccnc(Cl)c2)c(C)n1-c1ccc(OC(F)(F)F)cc1`, the activation is -7.16%.

With `COC(=O)C1=CO[C@@H](O[C@@H]2O[C@H](CO)[C@@H](O)[C@H](O)[C@H]2O)[C@@H]2[C@@H](C)[C@@H](O)C(O)[C@H]12` (stereo not given in full), the activation was 14.5%.

Consider `CC(=O)O[C@@H]1[C@H](O[C@@H]2O[C@@H](CO)[C@H](O)[C@H]2O)[C@@H](O[C@@H]2O[C@@H](C)[C@H](O[C@@H]3OC[C@@H](O)[C@H](O)[C@H]3O)[C@@H](O)[C@H]2O)[C@H](OC(=O)[C@]23CCC(C)(C)C[C@H]2C2=CCC4[C@@]5(C)CC[C@H](O[C@@H]6O[C@H](C(=O)O)[C@@H](O)[C@H](O)[C@H]6O[C@@H]6O[C@H](CO)[C@H](O)[C@H](O)[C@H]6O)[C@@](C)(C=O)C5CC[C@@]4(C)[C@]2(C)CC3)O[C@@H]1C` (stereo not given in full), for which the activation was -13.7%.

Turning to `O=C1COC2(CCN(S(=O)(=O)c3ccc(-c4ccc5cccnc5c4)cc3)CC2)CN1C1CC1`, the activation is -15.7%.

Take `C=C1CC[C@@H]2[C@](C)(CO)[C@H](O)CC[C@@]2(C)[C@@H]1C/C=C1/C(=O)OCC1OC(=O)/C(=C/CO)C(O)C[C@@H]1C(=C)CC[C@@H]2[C@](C)(CO)[C@H](O)CC[C@]21C` (stereo not given in full): the activation was 13%.

In the case of `CC1(C)Oc2ncnc(N)c2N=C1c1ccc(C2CCC(CC(=O)O)CC2)cc1` (stereo not given), the activation was -4.46%.

As for `CC1(C)CC2C3=CCC4C5(C)CCC(OC6OC(C(=O)O)C(O)C(O)C6OC6OC(CO)C(O)C(O)C6OC6OC(CO)C(O)C(O)C6O)C(C)(CO)C5CCC4(C)C3(C)CCC2(C)C(OC2OCC(O)C(OC3OC(CO)C(O)C(O)C3O)C2O)C1O` (stereo not given), the activation is -18.3%.

As to `CC1COC2(OC3CC4C5CC(O[C@@H]6O[C@H](C)[C@@H](O[C@@H]7O[C@@H](C)[C@H](O)[C@@H](O)[C@H]7O)[C@H](O)[C@H]6O)C6CC(O)CCC6(C)C5CCC4(C)C3C2C)C(O)C1` (stereo not given in full), the activation is -10.7%.

Consider `C=C1CC[C@H]2[C@@H](/C=C(\C)C(=O)[C@@]3(OC(C)=O)C[C@H](C)[C@H](OC(C)=O)[C@@H]3[C@H]1OC(C)=O)C2(C)C`, for which the activation was -20.6%.

As to `CC(C)Oc1ccc(-c2nc(-c3cccc4c3CCC4NCCC(=O)O)no2)cc1C#N` (stereo not given), the activation was 0%.

As to `Cc1cccc(/C=N/Nc2cc(N3CCOCC3)n3nc(-c4ccncc4)cc3n2)c1`, the Potency was 19 µM (active).

Regarding `CC(=O)O[C@H]1C[C@@]2(C)[C@@H](CC[C@H]3[C@@]4(C)C=CC(=O)[C@@H](C)[C@@H]4[C@H](OC(C)=O)C(=O)[C@@]32C)/C1=C(\CCC=C(C)C)C(=O)O`, the activation was -16%.

As to `C[C@@H]1O[C@@H](O[C@H]2[C@@H]3C=CO[C@@H](O[C@@H]4O[C@H](CO)[C@@H](O)[C@H](O)[C@H]4O)[C@@H]3[C@@]3(CO)O[C@@H]23)[C@H](O)[C@H](OC(=O)/C=C/c2ccccc2)[C@H]1O`, the activation is 0.763%.

For the molecule `C=C1C(=O)OC2/C=C(\C)CC/C=C(\C=O)C(OC)C(OC(=O)C(C)CC)C12` (stereo not given), the Potency is 16.6 µM (active).

With `C/C(=C\CCC(C)CCO)C(=O)OC1(C)CCC2C(C(=O)O)=COC(OC3OC(CO)C(O)C(O)C3O)C21` (stereo not given), the activation was 4.58%.

Regarding `CC(C)CC[C@@H](O)[C@](C)(O)[C@H]1CC[C@@]2(O)C3=CC(=O)[C@@H]4C[C@@H](O)[C@@H](O)C[C@]4(C)[C@H]3CC[C@]12C`, the activation is -7%.

As for `COC(=O)c1cc(Br)cnc1N1CCC(NC2CCCCC2)C(O)C1` (stereo not given), the activation was -10.3%.

In the case of `C=C1C(=O)O[C@@H]2CC(C)=C([C@@H](C)CCCOC(C)=O)[C@@H](O)[C@H]12`, the activation was 28.6%.

Turning to `CC/C=C/C=C/C1(C)OC(CC(CO)OC)=CC1=O` (stereo not given), the activation is 1.79%.

As for `CC(=O)NC(CCC(=O)O)C(=O)NCCc1ccc(O)cc1` (stereo not given), the activation is -14.5%.

Regarding `CO[C@@H]1[C@]2(O)C(=O)N3/C=C\C(C)(C)c4[nH]c5ccccc5c4/C=C\3C(=O)N2[C@]23[C@H](CO)C(C)(C)N2c2ccccc2[C@]13O`, the activation was 8.4%.

As for `COC1CC(O[C@H]2CC[C@@]3(C)C(CCC4C3[C@H](OC(C)=O)[C@@H](OC(=O)/C=C/c3ccccc3)[C@]3(C)C(C(C)=O)CC[C@]43O)C2)OC(C)C1OC1CC(OC)C(OC2CC(OC)C(OC3OC(C)C(OC4OC(CO)C(O)C(O)C4O)C(OC)C3O)C(C)O2)C(C)O1` (stereo not given in full), the activation is -13%.

As for `C=C(C(=O)O)[C@@H]1CC[C@H](C)[C@@H]2CC(=O)C(C)=C2C1`, the activation is -8.04%.

On to `CCNC(=O)[C@@H]1CCCN1C(=O)[C@H](CCCN=C(N)N)NC(=O)[C@H](CC(C)C)NC(=O)[C@@H](CC(C)C)NC(=O)[C@H](Cc1ccc(O)cc1)NC(=O)[C@H](CO)NC(=O)[C@H](Cc1c[nH]c2ccccc12)NC(=O)[C@H](Cc1cnc[nH]1)NC(=O)[C@@H]1CCC(=O)N1`, for which the activation was 7%.

For `C=C1CCC2C(C)(C)CCCC2(C)C1CC/C(C)=C\CO` (stereo not given), the activation is -12.5%.

With `COC(=O)C1=COC(OC2OC(CO)C(O)C(O)C2O)C2C1CC(OC(=O)C(O)CC(=O)O)C2C` (stereo not given), the activation was 10.7%.
